Shown is part of a subset that was picked to be rich in hits.
Pf Dd2 inh: blocks in vitro growth of P. falciparum Dd2 | P. falciparum Dd2 growth, SYBR Green, 72 h | Potency, µM (doses to about 28.9 µM), inactives show at the highest dose activity, negative = inhibition, usual class: inhibitors | 120,000 compounds, 4.3% hits; active = well fitted inhibition curve with a large enough effect;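 note: plate controls were DMSO vehicle for no effect and reference drug for full effect; nearly all actives have a fitted effect of over 65% in size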
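Infected erythrocytes (Dd2, 0.3% parasitemia, 2.5% hematocrit final) are added to compound in RPMI-1640/Albumax II medium, grown 72 h at 37C in low oxygen, then lysed with saponin/Triton-X containing SYBR Green and read by fluorescence.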
Numbers without * were called inactive; [ ] = dose if it differs, or a comment. Potency is the fitted concentration of half-maximal effect.

`CC(C)(C)c1ccc(C(=O)N(Cc2ccc(F)cc2)Cc2ccco2)cc1` gave Pf Dd2 inh -13.9%.
For O=C(c1cscn1)N1CC[C@@H]2[C@@H](CCC(=O)N2CCc2ccccn2)C1 the results were Pf Dd2 inh -19.2%.
Screening O=C(NCc1cccnc1)[C@@H]1C[C@@H](O)CN1C1CCN(C(=O)C2CCCC2)CC1 returned Pf Dd2 inh 20.9%.
O=C(NCCc1ccccc1)C1CCN(C(=O)[C@H]2CCC[C@H](O)C2)CC1 was read as Pf Dd2 inh -10.0%.
Screening Cn1ncc2c(N3CCN(c4cccc(Cl)c4)CC3)ncnc21 returned Pf Dd2 inh 7.7%.
Screening COc1ccccc1N1CCN(C(=O)c2ccc(Nc3nc4ccccc4n4nnnc34)cc2)CC1 returned Pf Dd2 inh 10µM*.
For c1ccc(-c2nc(CC3CCCNC3)no2)cc1 (centres undefined) the results were Pf Dd2 inh inactive.
Cn1c(=O)n(C)c2cc(N3CCCC3)c(NC(=O)Nc3ccccc3)cc21 was read as Pf Dd2 inh inactive.
Screening Cc1ccc(C)c(C(=O)N2CCN(C(=O)c3nnn4c3COC(c3ccc(Cl)cc3)C4)CC2)c1 (centres undefined) returned Pf Dd2 inh inactive.
Cc1ccc(C(=O)N2CCC(Cc3nc(-c4ccccc4)no3)CC2)c(C)c1 was read as Pf Dd2 inh inactive.
Screening CC(C)CCN1CCC(N2CCN(C(=O)CC3CCCCC3)CC2)C1=O (centres undefined) returned Pf Dd2 inh -13.8%.
`CCC(=O)N1CCC2(CC1)CC(N(Cc1ccccc1)C1CC1)CCO2` (centres undefined) gave Pf Dd2 inh -19.8%.
Screening Cc1cc(F)ccc1OC1CN(C(=O)c2ccccn2)C1 returned Pf Dd2 inh -0.3%[44.1 µM].
For CC1(C)C(=O)N(Cc2ccccc2F)[C@H]2CN(Cc3cccnc3)C[C@@H]2[S+]1(=O)[O-] the results were Pf Dd2 inh 20.7%[44.1 µM].
CCOc1cc(C)c(CN2CCCC(O)(CN(C)C)C2)cc1C(C)C (centres undefined) was read as Pf Dd2 inh 2.82µM*.
`CC(C)c1ccc(CNC(=O)c2ccc3c(c2)N(C)C2CCCCN2C3=O)cc1` (centres undefined) gave Pf Dd2 inh 2.24µM*.
For O=C1CC(c2ccccc2)N(C(=O)CNC(=O)c2ccncc2)CCCCCCN1 (centres undefined) the results were Pf Dd2 inh 30.5%.
For CCc1cnc(C)nc1N1CCN(Cc2ccccc2F)C(CCO)C1 (centres undefined) the results were Pf Dd2 inh -27.0%.
Cc1ccc(S(=O)(=O)NC[C@H]2OC[C@@H](NCc3cccc(C#N)c3)[C@@H]2O)cc1 was read as Pf Dd2 inh -20.2%[44.1 µM].
`COc1ccc(-n2nc3ccc(NC(=O)COc4ccc(C)c(C)c4)cc3n2)cc1` gave Pf Dd2 inh 6.3%.
For O=C(NCc1cccnc1)c1nc(-c2ccc(F)cc2)c2ccccn12 the results were Pf Dd2 inh -19.9%.
COc1cc(CN2CCc3nc(N4CCN(c5ncccn5)CC4)ncc3C2)cc(OC)c1OC was read as Pf Dd2 inh 7.94µM*.
Cn1cc(C(=O)N2CCC(N(Cc3cccnc3)C3CCOCC3)CC2)cn1 was read as Pf Dd2 inh 14.9%.
For O=[S+]1([O-])NC2(CCN(CC3CCOCC3)CC2)COc2ccccc21 the results were Pf Dd2 inh -1.0%.
COc1cc2c(cc1OC)C(COc1ccc(C(C)C)cc1)N(C(=O)COc1ccccc1)CC2 (centres undefined) was read as Pf Dd2 inh 11.2µM*.
O=C(Nc1cccc(Cl)c1Cl)c1ccc2c(c1)N(Cc1cccc(Cl)c1)C(=O)c1ccccc1S2=O (centres undefined) was read as Pf Dd2 inh 66.1%[0.594 µM].
Screening COc1ccc(C[C@H](NC(=O)[C@@]2(O)C[C@@H](O)[C@H](O)[C@@H](NS(=O)(=O)c3cccc(C(F)(F)F)c3)C2)C(N)=O)cc1 returned Pf Dd2 inh 5.5%.
Screening COc1ccc(CCNc2ncnc3c2CN(c2ccc(OC)cc2)C(=O)CN3C)cc1 returned Pf Dd2 inh -13.8%.
`N#Cc1ccc(CN2CC[C@H](c3nnc(Cc4ccccc4)o3)C2)cc1` gave Pf Dd2 inh inactive.
Screening O=C(C1CC(=O)N(c2n[nH]c3cccc(F)c23)C1)N1CCC(Cc2ccccc2)CC1 (centres undefined) returned Pf Dd2 inh -20.7%.
O=C(NCCc1ccccc1)C1CCCN(C2CCN(Cc3ccncc3)CC2)C1 (centres undefined) was read as Pf Dd2 inh 10µM*.
For CCOc1ccc(CC(=O)NC2CCN(c3cc(-c4cccs4)[nH]n3)C2)cc1OCC (centres undefined) the results were Pf Dd2 inh inactive.
`COc1ccc(Nc2c3c(nc4ccccc24)CCC3)cc1Cl` gave Pf Dd2 inh inactive.
For CN(C)C[C@H]1C[C@@H](CO)CN(C(=O)c2cc(-c3ccccc3F)n[nH]2)C1 the results were Pf Dd2 inh 12.3%.

Compound activity (PubChem BioAssay)
